Assay results: paper PMC5540273 (PLoS ONE, 2017)

Assays:
[1] = system: PRKD1
[2] = system: PRKD2
[3] = system: PRKCH
[4] = system: PRKCI
[5] = system: PRKCE
[6] = system: PKN1
[7] = system: PRKCQ
[8] = system: PLK1
[9] = system: PLK2
[10] = system: PLK3
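Note: kd values determined as follow-up on hits from a single-replicate KINOMEscan panel screen.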

SMILES: Cc1cccc(-c2nc(Nc3ccc4[nH]nnc4c3)c3ccccc3n2)n1 [GW867587]
- Kd [1]: 61 nM
- Kd [2]: 83 nM

SMILES: Fc1cccc(COc2ccc(Nc3ncnc4sc(-c5ccc[nH]5)cc34)cc2Cl)c1 [GW707818]
- Kd [3]: > 10000 nM

SMILES: O=C(c1ccc(-c2cc(-c3c[nH]nc3-c3ccccn3)ccn2)cc1)N1CCCC1 [GW792479]
- Kd [4]: > 10000 nM

SMILES: Cl.Cl.c1ccc(-c2cc3ccncc3cc2OC2CCNCC2)cc1 [GSK1122999]
- Kd [5]: 640 nM
- Kd [3]: 390 nM

SMILES: COc1cc2ncnc(Nc3ccc(OCc4ccccc4Br)c(Cl)c3)c2cc1OC.Cl [GI261590]
- Kd [6]: > 10000 nM
- Kd [7]: > 10000 nM

SMILES: NC(=O)c1sc(-n2cnc3ccccc32)cc1OCc1ccccc1F [GSK1024306]
- Kd [8]: 9.6 nM
- Kd [9]: 25 nM
- Kd [10]: 52 nM
